This is a sample that favours compounds with a hit; in the whole collection about 3.4% have one here.
Tau ThT inhib: inhibitors of human tau fibril formation, thioflavin T binding | Potency, µM (top dose mostly 57.4 µM), inactives show top-dose activity, negative = inhibition, usual class: inhibitors | 270,000 tested, 2.1% active | recombinant tau K18 P301L, heparin-induced fibrillization, ThT fluorescence | P10636; note: nearly all actives have a fitted effect of over 55% in size
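Tau K18 P301L fragment (15 uM unlabeled plus 0.24 uM Alexa 594-labeled) in 100 mM sodium acetate pH 7 with compound, fibrillization induced by 20 uM heparin for 6 hr at 37 C. Thioflavin T (30 uM) added, fluorescence read after 1 hr (ex 450, em 510 nm).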
Tau fluor counter: counter-screen for tau fibril formation inhibitors. tau K18 P301L Alexa594 fluorescence, heparin fibrillization. Potency, µM (highest dose often 57.7 µM), for the others: at the highest dose activity change, negative = decrease. 280,000 tested, 0.93% active. AID 1463; note: nearly all actives have a fitted effect of over 55% in size
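Human tau K18 P301L (15 uM unlabeled, 0.24 uM Alexa 594-labeled) in 100 mM sodium acetate pH 7 with 20 uM heparin, 6 hr at 37 C. ThT 30 uM added, 1 hr ambient; Alexa 594 FP and total fluorescence read at 555/632 nm.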
GoLoco inh red: RGS12 GoLoco-Gai1 interaction inhibition; Potency, µM (doses to about 61.6 µM), for inactives: at the highest dose activity, negative = inhibition, most hits filed as inhibitors; Gai1:RGS12 GoLoco peptide FP, rhodamine, 10 min; AID 880; P63096; 230,000 tested, 0.44% active; active = well fitted inhibition curve with a large enough effect, not every such curve was filed as active; inactive = no such curve, though single readings can be large or run the other way; note: nearly all actives have a fitted effect of over 30% in size
Target sequence (P63096 whole entry, looked up): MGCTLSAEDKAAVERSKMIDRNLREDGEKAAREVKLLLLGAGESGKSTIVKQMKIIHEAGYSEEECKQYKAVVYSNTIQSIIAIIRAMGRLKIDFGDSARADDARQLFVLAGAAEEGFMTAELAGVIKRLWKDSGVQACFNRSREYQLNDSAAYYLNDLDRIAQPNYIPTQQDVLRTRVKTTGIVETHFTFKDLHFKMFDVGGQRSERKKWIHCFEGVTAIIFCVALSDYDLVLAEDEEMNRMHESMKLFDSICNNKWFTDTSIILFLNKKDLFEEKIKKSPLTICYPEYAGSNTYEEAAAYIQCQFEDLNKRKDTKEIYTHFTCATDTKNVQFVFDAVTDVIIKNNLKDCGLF
KDM4E inh: inhibitors of human JMJD2E histone demethylase; 230,000 tested, 1.6% active; B2RXH2; Potency, µM (titrated, usually from 57.1 µM), inactives show at the highest dose activity change, negative = inhibition, actives largely listed as inhibitors; AID 2147; JMJD2E catalytic domain, FDH-coupled NADH fluorescence (FDH is formaldehyde dehydrogenase);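 note: 0% = wells with enzyme and -100% = buffer wells without enzyme; nearly all actives have a fitted effect of over 50% in size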
Target sequence (B2RXH2 1-337 limits assumed): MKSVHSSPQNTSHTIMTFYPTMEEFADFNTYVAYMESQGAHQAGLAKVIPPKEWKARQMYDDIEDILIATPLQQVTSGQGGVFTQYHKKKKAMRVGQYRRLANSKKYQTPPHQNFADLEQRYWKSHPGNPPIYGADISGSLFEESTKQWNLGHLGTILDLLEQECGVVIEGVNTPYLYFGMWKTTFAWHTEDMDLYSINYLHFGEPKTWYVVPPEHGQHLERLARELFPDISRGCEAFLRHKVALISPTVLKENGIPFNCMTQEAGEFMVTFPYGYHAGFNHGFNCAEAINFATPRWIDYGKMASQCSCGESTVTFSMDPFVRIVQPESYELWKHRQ
Tau FP inhib: tau fibrillization inhibition (FP) | K18 P301L tau heparin fibrillization, Alexa594 FP, 6 h | 280,000 tested, 0.39% active | Potency, µM (doses to about 57.7 µM), for the others: top-dose activity, negative = inhibition, usual class: inhibitors | P10636; note: nearly all actives have a fitted effect of over 55% in size
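Read-out: fluorescence polarization of Alexa 594-labeled tau (0.24 uM), 555 nm excitation, 632 nm emission. Mixtures held 15 uM unlabeled K18 P301L, compound and 20 uM heparin, pH 7 acetate buffer, incubated 6 hr at 37 C.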
Numbers without * were called inactive; ? = inconclusive; . = no result shown; ! = not confirmed by another sample; [ ] = remark or other dose. Unless noted, calls come from the whole dose curve; as a rule, active = well fitted curve in the direction sought with a large enough effect; inconclusive = small, poorly fitted or top-dose-only effect, or another doubt; inactive = no such curve, though single readings can be large; an effect the other way counts as inactive or inconclusive. Unless noted, % is set by controls: 0 for no effect and ±100 for the full control effect; potency is the fitted concentration of half-maximal effect.

SMILES	Tau ThT inhib	Tau fluor counter	GoLoco inh red	KDM4E inh	Tau FP inhib
CC(=O)Nc1ccc(NC(=O)CC2Nc3cccc4cccc(c34)NC2=O)cc1 (centres undefined)	?	?	13%	-10%	11%
CCOC(=O)Nc1ccc2c(c1)Nc1ccccc1S2	7.9µM*	14µM*[quencher]	-3%	6%	-13%
CCCC1OC23CCCCC2C(C#N)(C(=N)O3)C1(C#N)C#N (centres undefined)	?	-9%	28µM*	?	-12%
O[C@@H](c1cc(C(F)(F)F)nc2c(Cl)cc(Cl)cc12)C1CCCCN1 (some centres undefined)	.	.	-1%[14.2 µM]	.	.
O=S(=O)(NNc1nccc(C(F)(F)F)n1)c1cccc(Cl)c1Cl	22µM*	-18%	-19%	0%	?
CN(/N=C/c1ccc(O)cc1O)c1ncc(C(F)(F)F)cc1Cl	?	18µM*[quencher]	-1%	?	17%
CCc1cccc(NC(=O)Cn2c(=O)n3nc(-c4cccc(F)c4)nc3c3ccccc32)c1	-14%	-7%	.	.	-8%
COc1ccc(OCCNc2cc(N3CCOCC3)ccc2[N+](=O)[O-])cc1	5µM*	?	11%	-4%	-1%
Cc1cc(C(=O)Nc2ccc(N3CCCC3)c(Cl)c2)ccc1[N+](=O)[O-]	5µM*	?	-11%	0%	5%
Oc1ccc(CNc2ccccc2)c2cccnc12	?	-20%	2%	8.9µM*	3%
O=C(O)C(c1ccccc1)N1C(=O)/C(=C/c2cccs2)SC1=S (centres undefined)	?	-15%	2%	-13%	-8%
COc1ccc(NS(=O)(=O)c2cc(NC(=O)C3CC3)ccc2N2CCCCC2)cc1	-8%	?	7%	-10%	?
O=C(Nc1ccc(Br)cc1F)N1CCC2(CC1)Oc1ccccc1C(=O)N2Cc1ccccc1F	-3%	-16%	.	.	-15%
COc1cc(NC(=O)Cn2c(C)cc(C)c(C#N)c2=O)cc(OC)c1	7%	0%	.	.	0%
COc1ccc(/C=N/NC(=O)c2cccc([N+](=O)[O-])c2)cc1OC(=O)c1ccccc1	-21%	11µM*[quencher]	15%	-4%	-5%
O=C(Nc1ccccc1C(F)(F)F)c1noc2c1CCCCC2	-10%	-25%	.	.	-12%
Cc1ccc(-n2ncc3c(NCCCN4CCOCC4)ncnc32)cc1C	-4%	-5%	.	.	-2%
CC(C)c1ccc(NC(=O)C2CCCN(S(=O)(=O)c3ccc4[nH]c(=O)ccc4c3)C2)cc1 (centres undefined)	6%	-9%	.	.	-17%
CC(=O)Nc1sc(N/N=C\c2ccccc2)nc1-c1cccs1	10µM*	?	26%	-5%	-6%
Cn1cc(C(=O)N/N=C/c2c(O)ccc3ccccc23)ccc1=O	0%	-8%	3%	4%	-2%
COc1ccc(-c2[nH]c(-c3ccccc3)nc2SCC(=O)Nc2ccc3c(c2)OCO3)cc1	?	13µM*[quencher]	.	.	5%
O=c1[nH]n2c(=O)c3c([nH]c2c1N=Nc1cccc(Cl)c1)CCCC3	2.8µM*	?	-4%	1%	-6%
CCOC(=O)c1ccc(-n2c(O)c(/C=N/NC(=O)C3COc4ccccc4O3)c3ccccc3c2=O)cc1 (centres undefined)	?	?	67%	25µM*	12%
CCOC(=O)CNC(=O)c1cc2c(=O)n3cccc(C)c3nc2n1C	-10%	-11%	.	.	-8%
Cc1cc(C(F)(F)F)n2[nH]c(=O)c(N=Nc3ccccc3)c2n1	?	-16%	-1%	?	3%
SMILES	Tau ThT inhib	Tau fluor counter	GoLoco inh red	KDM4E inh	Tau FP inhib
Cc1ccc(Cn2c(=O)n(-c3cc(C)cc(C)c3)c(=O)c3oc4ccccc4c32)cc1	9%	5%	.	.	2%
CCCCNS(=O)(=O)c1ccc2nc(SCC(=O)Nc3ccccc3Cl)[nH]c2c1	2%	?	.	-8%	25µM*
Cc1cc(C(=O)NNC(=S)Nc2ccccc2)nn1C	-13%	-6%	21%	8.9µM*	-2%
CCOc1ccc(C(=O)CSc2nnc3ccccn23)cc1	-13%	-5%	6%	1%	-5%
CC(=O)N(/N=C1\Sc2ccccc2C1=O)c1ccc(C)cc1C	?	-21%	17%	5%	5%
COc1ccc(CN2C(=O)C(NC(=O)c3ccccc3C)(C(F)(F)F)N=C2c2ccccc2)cc1 (centres undefined)	-14%	-26%	.	.	-6%
O=C(CNC(=O)c1ccc2c(c1)OCCO2)N/N=C/c1ccc(O)cc1O	-9%	-14%	7%	13µM*	-12%
O=[N+]([O-])c1ccc(O)c2cccnc12	?	-7%	-3%	-11%	-7%
COC(=O)CCC(=O)OC1(C)C(=O)C2=CN(CCN3CCOCC3)C(c3ccc(OC)cc3)=CC2=C(Br)C1=O (centres undefined)	7.1µM*!	-2%[11.6 µM]	11%[14.2 µM]	?	?
Cc1ccc(CN2CCc3nc(N4CCN(C)CC4)ncc3C2)s1	-9%	5%	.	.	9%
CC(=O)N1c2ccccc2C(=O)C1N1CCN(c2cccc(Cl)c2)CC1 (centres undefined)	-6%	-21%	.	.	13%
C/C(N)=C(/C#N)C(=O)COC(=O)c1cccc2ccccc12	-3%	?	6%	-2%	-14%
Oc1ccc(Br)cc1-c1nc2cnccn2c1NC1CCCCC1	?	14µM*[quencher]	-9%	?	?
COc1cccc(C(c2c(O)nc(SC)n(C)c2=O)c2c(O)nc(SC)n(C)c2=O)c1	13µM*	-17%	-14%	4%	?
CCCOc1ccc(C2=NC(c3ccc(F)cc3)=Nc3ccc(OC)cc3N2)cc1	?	?	.	.	14%
O=C1C2=C(Nc3ccccc3SC2c2ccccc2C(F)(F)F)c2ccccc21 (centres undefined)	?	?	.	.	13µM*
CCN(CC)S(=O)(=O)c1ccc(N/N=C/c2ccc(O)cc2)nc1	?	?	10%	?	?
COc1cccc2c1Oc1ncccc1N(C(=O)Nc1cccc(Cl)c1)C2	-15%	?	.	.	-7%
O=C(Nc1cccc([N+](=O)[O-])c1)Nc1ccc2c(c1)OCCO2	?	14µM*[quencher]	7%	-27%	5%
Cc1ccc2[nH]c(=S)cc(C)c2c1	?	0%	5%	7.1µM*	-2%
CSc1cccc(NC(=O)Cn2c3ncccc3c(=O)n2-c2ccc(C)cc2)c1	2%	?	.	.	?
Cc1cccc(NC(=O)C2CCCN(S(=O)(=O)c3ccc4c(c3)CCCC(=O)N4)C2)c1 (centres undefined)	-2%	-8%	.	.	-10%

High-throughput results as filed in PubChem.
